Screen size: about 350,000 compounds; about 9,900 (2.8%) were called active. Entries that show only a call come without a potency. Another 15% or so got no clear call; they are omitted. The sample holds actives, similar compounds and a random draw of the others, so the mix is not that of the screen. The call rests on the fitted dose curve; in most records, active means well fitted activation curve with a large enough effect; inconclusive means small, poorly fitted or top-dose-only effect; inactive means no such curve, though single readings can be large or run the other way.
Potency means the concentration at half of the fitted maximal effect.

This test is described as follows: A quantitative high throughput screen for small molecules that induce DNA re-replication in MCF 10a normal breast cells. Further: nearly all actives have a fitted effect of over 50% in size. The note with it: MCF 10A DNA re-replication, Hoechst nuclear intensity, 48 h; series mostly up to 46.1 µM.
Turning to `O=C(CSC(=S)N1CCOCC1)c1cc(Br)cc(Br)c1O`, the Potency entry is “inactive”.

For the molecule `NC(=O)c1cc(-c2cccnc2)nc2ccc(Br)cc12`, the Potency result is “inactive”.

With `C[C@H](CO)N1C[C@H](C)[C@@H](CN(C)S(=O)(=O)c2ccc(F)cc2)Oc2ccc(NC(=O)CCC(F)(F)F)cc2C1=O`, the Potency result was “inactive”.

`S=c1[nH]nc(-c2ccncc2)n1/N=C/c1ccccc1Cl`: the Potency entry was “inactive”.

Regarding `COc1ccc(S(=O)(=O)Nc2cccc3c2O[C@H](CN(C)S(=O)(=O)c2ccc(OC)cc2)[C@@H](C)CN([C@H](C)CO)C3=O)cc1`, the Potency result is “inactive”.

As for `O=C(CC(Cc1ccccc1)C(=O)O)NCCc1ccc2c(c1)OCO2` (stereo unspecified), the Potency entry is “inactive”.

As to `CC(C)CCN1CCN=C1N(C)C`, the Potency entry was “inactive”.

For `O=c1oc2cc(O)ccc2cc1-c1ccc(F)cc1`, the Potency was 14.6 µM (active).

As for `COc1cccc(NC(=O)CSc2nnc(C3CCCCC3)n2N)c1`, the Potency result is “inactive”.

As for `CC(=O)Oc1ccc(C(C)=O)c2c1OCCO2`, the Potency entry was “inactive”.

Turning to `COc1cc(OC)cc(-c2c(-c3ccc(F)cc3)c3cc(-c4ccc5cc[nH]c5c4)ccc3n2C)c1`, the Potency entry is “inactive”.

Take `COC(=O)Cc1c(-c2[nH]c3ccccc3c2CC(=O)OC)[nH]c2ccccc12`: the Potency result was “inactive”.

Regarding `CN1CCN(c2ccc(NC(=O)c3cc(Cl)c4c(c3)OCCO4)cc2)CC1`, the Potency entry was “inactive”.

As to `O=C(NN=Cc1ccccc1)c1ccccc1`, the Potency result is “inactive”.

With `COc1cc(C)ccc1OCC(=O)OCC(=O)c1ccc[nH]1`, the Potency result was “inactive”.

As for `CCOC(=O)/C=c1\s/c(=C\c2ccc(C#N)cc2)c(=O)n1CC(=O)Nc1cccc(C)c1C`, the Potency was 2.91 µM (active).

Regarding `O=C(Nc1ccccc1F)c1ccc(S(=O)(=O)N2CCCCCC2)cc1`, the Potency result was “inactive”.

For the molecule `O=C(Nc1ccc(Cl)c(Cl)c1)N1CC=C(c2ccccc2)CC1`, the Potency is 14.6 µM (active).

As for `Cn1c(=O)c2c(ncn2CC(=O)N2CCN(c3ccccc3)CC2)n(C)c1=O`, the Potency entry was “inactive”.

With `O=C(NCC1(N2CCCCC2)CCCCC1)c1cccc(S(=O)(=O)Nc2ccccc2Cl)c1`, the Potency result was “inactive”.

Consider `COc1ccc(OCCCC(=O)Nc2cccc(S(=O)(=O)N3CCCCCC3)c2)cc1`, for which the Potency result was “inactive”.

Turning to `CC(C)(C)OC(=O)C[C@@H]1C/C=C\C[C@@H](CC(=O)N[C@H](CO)Cc2ccccc2)C(=O)NCCOC1=O`, the Potency entry is “inactive”.

Regarding `O=C(CSc1nc2[nH]c(=O)[nH]c(=O)c2s1)Nc1cccc(F)c1`, the Potency result is “inactive”.

As to `O=C(NC1CCCCCC1)c1cccnc1Sc1ccc(Cl)cc1`, the Potency was 18.4 µM (active).

As for `COCCN1C(=O)N[C@@H](c2ccccc2)C(C(=O)OC)=C1C`, the Potency result was “inactive”.

Turning to `COc1cc(OC)cc(C(=O)NNC(=O)Cc2cccs2)c1`, the Potency result was “inactive”.

Take `Cc1c(CC(=O)NCCCCCC(=O)O)c(=O)oc2cc3occ(-c4ccccc4)c3cc12`: the Potency result was “inactive”.

For the molecule `Cc1c(Cl)cccc1NC(=O)CC1SC(=NCC2CCCO2)NC1=O` (stereo unspecified), the Potency result was “inactive”.

Turning to `Cc1nc2ccc(N)nc2nc1C`, the Potency result is “inactive”.

Turning to `COc1ccc(S(=O)(=O)N2CCCCC2)cc1NC(=O)COc1ccccc1`, the Potency result is “inactive”.

With `Cc1onc(-c2c(F)cccc2Cl)c1C(=O)Nc1cccc(S(=O)(=O)N2CCCCC2)c1`, the Potency was 14.6 µM (active).

In the case of `Cc1ccc2nc(N3C(=O)C(O)=C(C(=O)c4ccco4)C3c3cccc(O)c3)sc2c1` (stereo unspecified), the Potency is 23.1 µM (active).

On to `CC(=O)c1sc(NC(=O)CCCOc2ccccc2C)nc1C`, for which the Potency result is “inactive”.

Consider `COc1ccc(/C=C/C(=O)OCC(=O)Nc2cccc(Oc3ccccc3)c2)c(OC)c1`, for which the Potency result is “inactive”.

Turning to `NS(=O)(=O)c1ccc(CNC(=O)c2cccc(S(=O)(=O)N3CCc4ccccc43)c2)cc1`, the Potency entry was “inactive”.

As for `Cc1nn(-c2ncccn2)c2c1C(=O)CC(C)(C)C2Br` (stereo unspecified), the Potency entry is “inactive”.

For `Fc1ccccc1COc1cccc2cccnc12`, the Potency entry is “inactive”.

`Nc1ccccc1SCc1cc([N+](=O)[O-])cc2c1OCOC2`: the Potency result was “inactive”.

As for `COc1ccc(N2CCN(C(CNS(=O)(=O)c3ccc(C)cc3)c3ccccc3)CC2)cc1` (stereo unspecified), the Potency entry is “inactive”.

With `CC(C)C(NC(=O)c1c(F)cccc1F)C(=O)NNC(=O)c1ccccc1` (stereo unspecified), the Potency result is “inactive”.

Turning to `COc1ccc(C(=O)C(C)OC(=O)c2cccc(S(=O)(=O)Nc3c(C)n(C)n(-c4ccccc4)c3=O)c2)cc1` (stereo unspecified), the Potency entry is “inactive”.

Regarding `COc1cc(OC)c(S(=O)(=O)Nc2ccccc2C(=O)O)cc1S(=O)(=O)Nc1ccccc1C(=O)O`, the Potency entry was “inactive”.

As to `O=C(CN1C(=O)C2C3CCC(C3)C2C1=O)Oc1ccc2ccccc2c1` (stereo unspecified), the Potency result was “inactive”.

Take `CC1CCN(C(=O)c2ccc(S(=O)(=O)Cc3cc(F)ccc3F)c([N+](=O)[O-])c2)CC1`: the Potency is 18.4 µM (active).

Take `COCCCNC(=O)/C=C/c1ccc(OCc2c(F)cccc2Cl)cc1`: the Potency result is “inactive”.

Regarding `CC[C@@H](C)[C@@H]1CN([C@@H](C)CN2CCC[C@H]2CN2C(N)=NC[C@H]2C(C)C)C(=N)N1CCc1ccc(Cl)c(Cl)c1`, the Potency result was “inactive”.

For `COc1ccccc1NC(=O)COC(=O)COc1ccccc1F`, the Potency result was “inactive”.

For `CCn1c(/C=C/c2ccc([N+](=O)[O-])o2)nc2ccccc2c1=O`, the Potency is 20.6 µM (active).

For `CCCn1nc(NS(=O)(=O)c2ccccc2)c2cc3cc(C)ccc3nc21`, the Potency result was “inactive”.

With `CC(Sc1nnc(C2CC2)n1C1CC1)C(=O)Nc1ccc(C(N)=O)cc1` (stereo unspecified), the Potency result is “inactive”.

Turning to `CCN(C[C@H]1N[C@@](CC)(C(=O)OC)[C@H]2C(=O)N(C)C(=O)[C@@H]12)C(=O)Nc1ccc(F)cc1`, the Potency entry was “inactive”.

Take `Nc1ncnc2c1ncn2[C@@H]1O[C@H](CNS(=O)(=O)c2ccc(-c3ccno3)s2)[C@@H](O)[C@H]1O`: the Potency entry is “inactive”.

`CCCOc1ccc(Cn2ccnc2)cc1[N+](=O)[O-]`: the Potency result is “inactive”.

With `CC1=C(C(=O)OCc2ccccc2)C(c2ccc(C(F)(F)F)cc2)NC(=O)N1CCCCCC(=O)O` (stereo unspecified), the Potency result was “inactive”.

For `C=CCNc1nc(N)c(C(=C(C#N)C#N)c2ccccc2)s1`, the Potency was 16.4 µM (active).

Consider `Cc1ccc(S(=O)(=O)N2CCCCC2)cc1NC(=O)CCNC(=O)c1ccccc1`, for which the Potency result was “inactive”.

Consider `Oc1[nH]c2ccccc2c1N=Nc1c(F)c(F)c(F)c(F)c1F`, for which the Potency entry was “inactive”.

As to `Cc1c[n+]([O-])ccc1[N+](=O)[O-]`, the Potency entry was “inactive”.

Regarding `O=S(=O)(c1ccccc1)c1nc(-c2ccccc2F)oc1NCc1cccnc1`, the Potency entry was “inactive”.

Regarding `COc1cc(/C=C(\C#N)C(=O)Nc2ccc3ccccc3c2)c([N+](=O)[O-])cc1OC`, the Potency result is “inactive”.

With `Cc1csc(=O)n1CC(=O)Nc1ccc(S(C)(=O)=O)cc1`, the Potency result was “inactive”.

For the origin of these results see PubChem BioAssay AID624296 (National Center for Advancing Translational Sciences (NCATS), 2012).
